Records with an inconclusive call do not appear. Where a call stands in place of a potency, no number is given. Activity calls are given as the source filed them. Unless noted, calls follow the shape of the dose curve; as a rule, active = well fitted curve in the direction sought with a large enough effect in the repeat runs; inconclusive = weak or mixed curves; inactive = no such curve, though single readings can be large; an effect the other way counts as inactive or inconclusive.
Tests used:
[1] = qHTS assay to identify small molecule agonists of the sonic hedgehog signaling (Shh) pathway (AID 1259368; calls by dose curve;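 also: NIH/3T3-derived 3T3Gli1-Luc cells carrying a stable Gli1-driven firefly luciferase reporter; series mostly up to about 92 µM; nearly all actives have a fitted effect of over 15% in size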)
Procedure, shortened: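 Stable NIH/3T3 Gli1-Luc reporter clone; 24 hr cpd exposure after a 4 hr settling period; luminescence endpoint.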

[2] = target: Estrogen receptor beta (Homo sapiens) (UniProt Q92731); assay: qHTS assay to identify small molecule agonists of the estrogen receptor beta (ER-beta) signaling pathway (AID 1259377; active = well fitted activation curve with a large enough effect in the signal ratio in the repeat runs, not every such curve was filed as active; the % refers to the signal ratio)
Sequence of Estrogen receptor beta (Homo sapiens) (Q92731 whole entry, looked up, the tested form may be a part): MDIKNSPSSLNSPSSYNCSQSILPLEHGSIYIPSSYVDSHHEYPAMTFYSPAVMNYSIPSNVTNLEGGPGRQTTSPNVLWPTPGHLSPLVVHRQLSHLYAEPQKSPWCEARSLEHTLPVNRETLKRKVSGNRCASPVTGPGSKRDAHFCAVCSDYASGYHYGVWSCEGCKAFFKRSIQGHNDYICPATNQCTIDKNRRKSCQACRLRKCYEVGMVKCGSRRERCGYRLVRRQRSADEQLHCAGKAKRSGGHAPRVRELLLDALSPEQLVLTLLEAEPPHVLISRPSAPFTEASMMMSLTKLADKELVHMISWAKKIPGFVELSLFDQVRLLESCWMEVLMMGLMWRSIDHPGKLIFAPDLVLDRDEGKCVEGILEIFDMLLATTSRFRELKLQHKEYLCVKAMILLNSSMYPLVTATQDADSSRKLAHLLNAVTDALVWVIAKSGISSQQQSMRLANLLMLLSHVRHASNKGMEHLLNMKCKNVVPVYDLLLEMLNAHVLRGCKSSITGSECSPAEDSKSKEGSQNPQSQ
Procedure, shortened: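 Agonist mode cell assay in GripTite HEK293T cells expressing an ER-beta fusion that drives beta-lactamase from an Upstream Activator Sequence; 16 hr compound exposure at 37C, then 2 h LiveBLAzer B/G FRET substrate at room temperature, fluorescence read-out.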

[3] = target: Estrogen receptor beta (Homo sapiens) (UniProt Q92731); assay: qHTS assay to identify small molecule antagonists of the estrogen receptor beta (ER-beta) signaling pathway (AID 1259378; active = well fitted inhibition curve with a large enough effect in the signal ratio in the repeat runs, not every such curve was filed as active; the % refers to the signal ratio; also: potency is read from the fitted curve at half-maximal effect)
Procedure, shortened: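 ER-beta-UAS-bla HEK293T (GripTite) cells in 2% charcoal-stripped FBS medium were preincubated 6 hr at 37C, dosed with compound, then stimulated with 1 nM E2 (final) for 16 hr; beta-lactamase reporter read by B/G FRET fluorescence after 2 hr substrate loading.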

[4] = qHTS assay to identify small molecule agonists of the androgen receptor (AR) signaling pathway in the presence of an antagonist - cell viability counter screen (AID 1259379); also: nearly all actives have a fitted effect of over 25% in size; also: potency is read from the fitted curve at half-maximal effect
Procedure, shortened: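 Counter screen for cell viability run in parallel with the AR agonist-mode luciferase assay. MDA-kb2 cells were co-treated with nilutamide (3.0uM final) and compounds, then incubated 16 hr at 37C, and CellTiter-Fluor fluorescence was measured.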

[5] = qHTS assay to identify small molecule agonists of the estrogen receptor beta (ER-beta) signaling pathway - cell viability counter screen (AID 1259380); also: nearly all actives have a fitted effect of over 30% in size; also: potency is read from the fitted curve at half-maximal effect
Procedure, shortened: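 In this qHTS counter screen, HEK293T cells carrying an ER-beta/UAS beta-lactamase reporter, grown in 2% charcoal-stripped FBS, received compound for 16 hr; ATP-based CellTiter-Glo luminescence was then read after 30 min at room temperature.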

[6] = qHTS assay to identify small molecule antagonists of the estrogen receptor beta (ER-beta) signaling pathway - cell viability counter screen (AID 1259382); also: series mostly up to about 92 µM; nearly all actives have a fitted effect of over 55% in size
Procedure, shortened: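 HEK293T ER-beta-UAS-bla, 2% charcoal-stripped FBS; compounds + 1nM E2 16 hr 37C; CellTiter-Glo luminescence, 30 min RT.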

[7] = qHTS assay to identify small molecule agonists of the estrogen receptor alpha (ER-alpha) signaling pathway in the presence of an antagonist - cell viability counter screen (AID 1259386);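 also: series mostly up to about 92 µM; cells exposed to compounds for 22 h at 37 °C before the viability read; nearly all actives have a fitted effect of over 30% in size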
Procedure, shortened: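 Steps: 5-day stripped-FBS culture; seed and incubate 24hr; add ICI-182,780 (10.0nM final); pin 15-point compound titration; incubate 22hr at 37C; add CellTiter-Fluor at 21hr; read fluorescence.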

[8] = target: Progesterone receptor (Homo sapiens) (UniProt P06401); assay: qHTS assay to identify small molecule agonists of the progesterone receptor (PR) signaling pathway (AID 1346784; calls by dose curve; also: nearly all actives have a fitted effect of over 30% in size)
Sequence of Progesterone receptor (Homo sapiens) (P06401 whole entry, looked up): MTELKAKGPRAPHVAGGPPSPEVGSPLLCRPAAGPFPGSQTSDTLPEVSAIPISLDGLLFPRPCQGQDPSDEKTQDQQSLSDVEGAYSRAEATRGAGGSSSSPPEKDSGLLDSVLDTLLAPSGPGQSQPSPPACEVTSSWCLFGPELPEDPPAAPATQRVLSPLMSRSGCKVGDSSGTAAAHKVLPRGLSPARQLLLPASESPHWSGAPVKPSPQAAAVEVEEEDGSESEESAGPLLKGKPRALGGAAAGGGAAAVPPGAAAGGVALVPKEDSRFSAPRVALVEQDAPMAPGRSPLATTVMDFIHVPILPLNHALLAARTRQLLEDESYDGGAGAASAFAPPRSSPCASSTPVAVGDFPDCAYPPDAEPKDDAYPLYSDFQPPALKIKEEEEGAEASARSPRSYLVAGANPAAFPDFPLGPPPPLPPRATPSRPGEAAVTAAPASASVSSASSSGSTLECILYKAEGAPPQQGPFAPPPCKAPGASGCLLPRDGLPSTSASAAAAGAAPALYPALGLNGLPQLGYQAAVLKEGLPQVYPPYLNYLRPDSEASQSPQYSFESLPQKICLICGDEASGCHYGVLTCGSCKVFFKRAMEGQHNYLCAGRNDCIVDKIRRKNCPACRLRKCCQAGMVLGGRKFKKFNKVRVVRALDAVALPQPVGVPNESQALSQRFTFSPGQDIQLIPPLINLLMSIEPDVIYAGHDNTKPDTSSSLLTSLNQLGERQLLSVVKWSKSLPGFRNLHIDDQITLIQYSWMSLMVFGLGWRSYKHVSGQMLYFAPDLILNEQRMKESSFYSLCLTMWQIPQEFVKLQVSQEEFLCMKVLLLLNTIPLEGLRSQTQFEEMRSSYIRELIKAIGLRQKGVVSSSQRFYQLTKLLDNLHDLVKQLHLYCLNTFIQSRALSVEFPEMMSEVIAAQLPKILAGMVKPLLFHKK
Procedure, shortened: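 Cells (PR-UAS-bla HEK 293T, GripTite) were plated in assay medium containing 2% charcoal-stripped FBS and incubated 6 hr. Test compounds in DMSO were added for 16 hr at 37C. FRET substrate was then loaded for 2 hr at room temperature before fluorescence reading.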

[9] = target: Progesterone receptor (Homo sapiens) (UniProt P06401); assay: qHTS assay to identify small molecule antagonists of the progesterone receptor (PR) signaling pathway (AID 1346795; active = well fitted inhibition curve with a large enough effect in the signal ratio in the repeat runs, not every such curve was filed as active; the % refers to the signal ratio; also: potency is read from the fitted curve at half-maximal effect)
Procedure, shortened: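 Antagonist mode: compounds tested against 1 nM (final) promegestone stimulation in HEK293T cells expressing PR-UAS-bla reporter, 16 hr at 37C, 5% CO2; beta-lactamase activity detected via B/G FRET substrate after 2 hr at room temperature.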

[10] = qHTS assay to identify small molecule antagonists of the progesterone receptor (PR) signaling pathway - cell viability counter screen (AID 1346798); also: series mostly up to about 92 µM; nearly all actives have a fitted effect of over 50% in size
Procedure, shortened: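 Counter screen for cytotoxicity: viability of PR-UAS-bla HEK293T cells was measured with CellTiter-Glo luminescence following 16 hr compound exposure in the presence of R5020.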

[11] = qHTS assay to identify small molecule agonists of the progesterone receptor (PR) signaling pathway - cell viability counter screen (AID 1346799; calls by dose curve; also: nearly all actives have a fitted effect of over 45% in size)
Procedure, shortened: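 Cells (PR-UAS-bla HEK293T) are plated at 3,000/well in 2% charcoal-stripped FBS medium, rested 6 hr, dosed and incubated 16 hr at 37C. CellTiter-Glo is then added and luminescence measured after 30 min at room temperature.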

[12] = qHTS assay to identify small molecule antagonists of the TGF-beta/Smad signaling pathway - cell viability counter screen (AID 1346824); also: nearly all actives have a fitted effect of over 50% in size
Procedure, shortened: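 SBE-bla HEK 293T cells were plated overnight at 37 C, then given compounds in DMSO plus TGF-beta1 (added as 0.25 ng/mL solution) for 5 hr. After the bla read, CellTiter-Glo was added to the same wells and luminescence read after 30 min at room temperature.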

[13] = qHTS assay to identify small molecule agonists of the TGF-beta/Smad signaling pathway - cell viability counter screen (AID 1346829); also: top concentration of the series differs between compounds; nearly all actives have a fitted effect of over 45% in size
Procedure, shortened: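 Tox21 qHTS format: SBE-bla HEK 293T cells treated with DMSO-dissolved compounds for 5 hr; CellTiter-Glo luminescence after 30 min at room temperature.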

[14] = qHTS assay to identify small molecule agonists of the TGF-beta/Smad signaling pathway (AID 1346859; active = well fitted activation curve with a large enough effect in the signal ratio in the repeat runs, not every such curve was filed as active; the % refers to the signal ratio; also: series mostly up to about 77 µM)
Procedure, shortened: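 Reporter line: HEK 293T with stably integrated SBE-controlled beta-lactamase. Compound exposure lasts 5 hr at 37 C and 5% CO2; substrate loading follows for 2 hr at room temperature, with emission read at 460 and 530 nm.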

[15] = qHTS assay to identify small molecule antagonists of the sonic hedgehog signaling (Shh) pathway (AID 1259369; calls by dose curve; also: nearly all actives have a fitted effect of over 45% in size; also: potency is read from the fitted curve at half-maximal effect)
Procedure, shortened: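 Gli1 transcriptional reporter (firefly Luc) in NIH/3T3 background, conditioned-medium activated. 24hr exposure, luminescence endpoint.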

[16] = target: Estrogen receptor (Homo sapiens) (UniProt P03372); assay: qHTS assay to identify small molecule agonists of the estrogen receptor alpha (ER-alpha) signaling pathway in the presence of an antagonist (AID 1259383; calls by dose curve; also: top concentration of the series differs between compounds; nearly all actives have a fitted effect of over 15% in size)
Sequence of Estrogen receptor (Homo sapiens) (P03372 whole entry, looked up): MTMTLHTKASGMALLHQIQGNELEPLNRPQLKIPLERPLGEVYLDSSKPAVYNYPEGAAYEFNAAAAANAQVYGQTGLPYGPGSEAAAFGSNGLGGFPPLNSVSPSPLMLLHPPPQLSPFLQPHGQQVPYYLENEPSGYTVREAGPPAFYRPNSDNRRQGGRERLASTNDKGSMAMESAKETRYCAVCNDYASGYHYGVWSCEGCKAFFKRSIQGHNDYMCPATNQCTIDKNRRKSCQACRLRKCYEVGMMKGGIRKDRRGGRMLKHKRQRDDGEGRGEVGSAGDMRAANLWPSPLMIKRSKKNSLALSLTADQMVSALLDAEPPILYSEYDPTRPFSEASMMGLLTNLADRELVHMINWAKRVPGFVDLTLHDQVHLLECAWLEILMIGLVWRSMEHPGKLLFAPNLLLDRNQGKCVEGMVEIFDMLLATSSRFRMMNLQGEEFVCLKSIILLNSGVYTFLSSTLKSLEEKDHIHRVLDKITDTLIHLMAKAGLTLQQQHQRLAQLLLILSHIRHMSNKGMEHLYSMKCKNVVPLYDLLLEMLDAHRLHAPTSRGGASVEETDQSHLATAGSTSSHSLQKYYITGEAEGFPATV
Procedure, shortened: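 ER-alpha agonism measured under antagonist challenge: 10.0nM ICI-182,780 (final) plus compound, 15 concentrations, 22hr, VM7Luc4E2 ERE-luciferase cells. Read by luminescence.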

[17] = qHTS assay to identify small molecule agonists or antagonists of the thyroid stimulating hormone receptor (TSHR) signaling pathway - wild type cell line counter screen (AID 1259384; calls by dose curve)
Procedure, shortened: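 Wild-type HEK293 cells were plated 18 h at 37 C/5% CO2, pin-dosed with compound plus Ro20-1724 medium, held 30 min at room temperature, then given cAMP-d2 and anti-cAMP-cryptate; fluorescence was read after 1 h. Fifteen concentrations, triplicate.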

[18] = target: Thyrotropin receptor (Homo sapiens) (UniProt P16473); assay: qHTS assay to identify small molecule antagonists of the thyroid stimulating hormone receptor (TSHR) signaling pathway (AID 1259385; calls by dose curve; also: nearly all actives have a fitted effect of over 20% in size)
Sequence of Thyrotropin receptor (Homo sapiens) (P16473 whole entry, looked up): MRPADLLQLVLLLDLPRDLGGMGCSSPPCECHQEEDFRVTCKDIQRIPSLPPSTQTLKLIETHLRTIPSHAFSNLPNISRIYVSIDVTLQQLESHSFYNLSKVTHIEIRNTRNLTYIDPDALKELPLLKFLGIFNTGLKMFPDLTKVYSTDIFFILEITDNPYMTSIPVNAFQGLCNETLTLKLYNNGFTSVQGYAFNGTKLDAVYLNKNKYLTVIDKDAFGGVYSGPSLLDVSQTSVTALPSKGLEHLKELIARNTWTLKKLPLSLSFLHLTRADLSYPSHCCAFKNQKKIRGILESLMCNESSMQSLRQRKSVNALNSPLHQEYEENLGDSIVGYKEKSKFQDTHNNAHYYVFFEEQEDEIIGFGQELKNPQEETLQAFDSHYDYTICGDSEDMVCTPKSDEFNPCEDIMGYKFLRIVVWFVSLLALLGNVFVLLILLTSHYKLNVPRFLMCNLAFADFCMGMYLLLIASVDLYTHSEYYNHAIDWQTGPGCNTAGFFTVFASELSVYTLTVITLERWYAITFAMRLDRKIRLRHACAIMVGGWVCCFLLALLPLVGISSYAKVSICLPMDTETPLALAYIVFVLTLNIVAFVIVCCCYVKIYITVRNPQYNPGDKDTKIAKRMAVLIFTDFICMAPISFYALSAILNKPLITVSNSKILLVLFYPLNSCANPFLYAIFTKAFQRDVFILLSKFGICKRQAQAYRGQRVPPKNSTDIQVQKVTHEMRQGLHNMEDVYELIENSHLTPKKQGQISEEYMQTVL
Procedure, shortened: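 TSHR-HEK293 cells were plated and held 18 h at 37C/5% CO2, then given compound plus Ro20-1724 and stimulated with TSH at 1.5 ng/mL final. After 30 min at room temperature, cAMP was detected with cAMP-d2/anti-cAMP-cryptate (1 h) by fluorescence.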

[19] = target: Thyrotropin-releasing hormone receptor (Homo sapiens) (UniProt P34981); assay: qHTS assay to identify small molecule antagonists of the thyrotropin-releasing hormone receptor (TRHR) signaling pathway (AID 1346877; active = well fitted inhibition curve with a large enough effect in the repeat runs, not every such curve was filed as active; also: series mostly up to about 51 µM)
Sequence of Thyrotropin-releasing hormone receptor (Homo sapiens) (P34981 whole entry, looked up): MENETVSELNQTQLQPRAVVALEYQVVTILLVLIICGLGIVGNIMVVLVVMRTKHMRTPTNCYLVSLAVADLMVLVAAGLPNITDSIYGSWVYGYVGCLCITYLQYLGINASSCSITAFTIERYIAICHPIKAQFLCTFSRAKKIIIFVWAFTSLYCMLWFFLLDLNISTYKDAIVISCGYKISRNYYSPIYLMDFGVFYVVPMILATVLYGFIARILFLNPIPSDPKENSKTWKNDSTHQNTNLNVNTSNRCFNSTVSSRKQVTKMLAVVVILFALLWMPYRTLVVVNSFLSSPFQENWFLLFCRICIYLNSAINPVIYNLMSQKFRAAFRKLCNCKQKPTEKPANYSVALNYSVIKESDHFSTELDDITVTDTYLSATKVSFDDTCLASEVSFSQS
Procedure, shortened: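 Human TRHR in HEK293 cells; inhibition of the intracellular calcium rise triggered by 1 nM TRH was followed by fluorescence over 3 min. Compounds were run at 15 concentrations, three replicates each.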

SMILES | Potency [1] | Potency [2] | Potency [3] | Potency [4] | Potency [5] | Potency [6] | Potency [7] | Potency [8] | Potency [9] | Potency [10] | Potency [11] | outcome [12] | outcome [13] | outcome [14] | Potency [15] | Potency [16] | outcome [17] | Potency [18] | outcome [19]
Nc1nccs1 | inactive | inactive | inactive | inactive | inactive | inactive | inactive | inactive | inactive | inactive | inactive | inactive | inactive | inactive | – | – | – | – | –
OCCSc1ccccc1 | inactive | – | – | inactive | 19.3 µM (active) | – | inactive | inactive | – | – | – | inactive | inactive | inactive | inactive | inactive | inactive | inactive | –
CCCCC(CC)CNCC(CC)CCCC (stereo unspecified) | inactive | – | – | inactive | inactive | – | inactive | – | inactive | inactive | inactive | inactive | – | inactive | inactive | – | – | inactive | inactive
C=CC(C)(O)CCCC(C)CCCC(C)CCCC(C)C (stereo unspecified) | inactive | inactive | inactive | inactive | inactive | inactive | inactive | – | inactive | inactive | – | inactive | inactive | inactive | – | inactive | – | inactive | –
CC(C)(CCl)c1ccccc1 | inactive | inactive | inactive | inactive | inactive | inactive | inactive | inactive | inactive | inactive | inactive | inactive | inactive | inactive | – | inactive | inactive | – | –
O=C1OCCN1/N=C/c1ccc([N+](=O)[O-])o1 | inactive | inactive | inactive | inactive | inactive | inactive | inactive | inactive | inactive | inactive | inactive | inactive | inactive | inactive | – | inactive | inactive | – | inactive
O=C(N[C@@H](c1ccccc1)[C@@H]1CCCCN1)c1cccc(C(F)(F)F)c1Cl | inactive | inactive | 43.3 µM (active) | 17.2 µM (active) | 54.5 µM (active) | – | inactive | inactive | 34.4 µM (active) | – | – | inactive | inactive | inactive | – | inactive | inactive | inactive | inactive
CC(C)CCCCCCOC(=O)CCCCC(=O)OCCCCCCC(C)C | inactive | – | – | inactive | inactive | – | inactive | – | inactive | inactive | inactive | inactive | inactive | inactive | inactive | inactive | inactive | inactive | –
C=CC(C)(C)CC(=O)OC | inactive | – | – | – | 5.46 µM (active) | inactive | inactive | – | – | inactive | – | inactive | inactive | inactive | 27.4 µM (active) | – | inactive | inactive | inactive
